Hits are enriched below; roughly 12% of the tested compounds scored in any of these assays.
JMJD2A Tudor inh: JMJD2A Tudor domain (human) inhibition | O75164 | AlphaScreen JMJD2A-Tudor / H3K4me3 peptide binding | Potency, µM (series often up to 114 µM), inactives show top-dose activity change, negative = inhibition, actives largely listed as inhibitors | actives 4.4% (n = 390,000) | AID 504339; further: on the % scale 0 is the no-effect control and ±100 the full control effect; nearly all actives have a fitted effect of over 50% in size
Target sequence (O75164 whole entry, looked up, the tested form may be a part): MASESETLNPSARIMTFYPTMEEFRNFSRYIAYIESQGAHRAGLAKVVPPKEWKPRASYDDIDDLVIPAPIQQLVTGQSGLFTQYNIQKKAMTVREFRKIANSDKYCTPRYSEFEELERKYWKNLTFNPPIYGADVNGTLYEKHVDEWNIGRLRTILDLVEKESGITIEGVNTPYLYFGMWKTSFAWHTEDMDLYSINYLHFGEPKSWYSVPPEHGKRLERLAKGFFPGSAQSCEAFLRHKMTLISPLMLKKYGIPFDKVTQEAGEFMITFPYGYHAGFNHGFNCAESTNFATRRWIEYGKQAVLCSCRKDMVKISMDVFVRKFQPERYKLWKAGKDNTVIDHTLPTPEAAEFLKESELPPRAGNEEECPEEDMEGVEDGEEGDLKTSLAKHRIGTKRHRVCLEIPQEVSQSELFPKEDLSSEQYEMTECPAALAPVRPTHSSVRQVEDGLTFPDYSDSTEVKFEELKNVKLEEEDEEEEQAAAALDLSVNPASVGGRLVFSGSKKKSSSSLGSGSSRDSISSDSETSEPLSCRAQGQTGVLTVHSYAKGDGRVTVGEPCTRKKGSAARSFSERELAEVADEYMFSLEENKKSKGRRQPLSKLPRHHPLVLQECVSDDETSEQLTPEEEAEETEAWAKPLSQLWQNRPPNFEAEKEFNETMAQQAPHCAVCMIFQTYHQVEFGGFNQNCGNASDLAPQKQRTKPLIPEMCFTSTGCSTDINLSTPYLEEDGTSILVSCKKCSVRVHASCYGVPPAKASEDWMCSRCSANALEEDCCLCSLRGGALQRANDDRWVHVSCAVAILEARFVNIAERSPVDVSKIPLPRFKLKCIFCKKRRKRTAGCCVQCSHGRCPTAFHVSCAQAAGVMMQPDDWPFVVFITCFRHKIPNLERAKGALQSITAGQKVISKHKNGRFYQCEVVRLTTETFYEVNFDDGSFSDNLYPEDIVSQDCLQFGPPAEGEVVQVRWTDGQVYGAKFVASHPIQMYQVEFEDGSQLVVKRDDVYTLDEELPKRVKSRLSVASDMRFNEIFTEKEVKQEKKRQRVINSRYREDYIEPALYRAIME
BAZ2B inh: inhibitors of human BAZ2B bromodomain; Q9UIF8; AlphaScreen BAZ2B-H3K14Ac peptide displacement; Potency, µM (highest dose often 114 µM), for the others: top-dose activity change, negative = inhibition, actives largely listed as inhibitors; actives 4.4% (n = 360,000); AID 504333; further: on the % scale 0 is the no-effect control and ±100 the full control effect; nearly all actives have a fitted effect of over 60% in size
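Protein-peptide AlphaScreen: BAZ2B 50 nM, b-H3K14Ac 50 nM, 1x PBS pH 7.4 + 0.01% Tween-20. Preincubation 30 min RT; cpd 30 min RT (top 110 uM); beads 20 min RT, light-protected.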
Sfp PPTase inh: Sfp phosphopantetheinyl transferase inhibition; Q9F4F7; Potency, µM, for inactives: largest response in the series, negative = inhibition, hits mostly inhibitors; actives 3.5% (n = 310,000); AID 1490; Biochemical Sfp PPTase activity, qHTS;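 further: the enzyme is Sfp with the accession as filed and its product quenches rhodamine fluorescence; 0% = enzyme reaction without inhibitor and -100% = no enzyme wells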
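Fluorescence-quenching assay: 15 nM Sfp-PPTase preincubated 15 min at room temperature with compound, then 5 uM rhodamine-CoA and 12.5 uM BHQ-2-labelled YbbR peptide added. Fluorescence (ex 525/em 598 nm) read at start and after 30 min; difference gives rate.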
G9a block: inhibitors of human histone lysine methyltransferase G9a | Q96KQ7 | G9a H3K9 monomethylation, AlphaScreen, 2 h | Potency, µM (top dose mostly 102 µM), inactives show at the top dose activity, negative = inhibition, usual class: inhibitors | actives 8.8% (n = 350,000) | AID 504332; further: on the % scale 0 is the no-effect control and ±100 the full control effect; nearly all actives have a fitted effect of over 75% in size
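Step 1: enzyme (final 20 nM) with compound, 15 min RT. Step 2: substrate peptide 500 nM and SAM 20 uM, 2 h RT. Step 3: anti-H3K9me1 antibody and AlphaScreen beads, 10 min, then plate read.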
HP1b binding inh: HP1-beta chromodomain-methylated histone interaction inhibition | Potency, µM (series often up to 114 µM), for the others: at the top dose activity change, negative = inhibition, hits mostly inhibitors | AlphaScreen HP1-beta / biotin-H3K9me3 peptide binding | AID 540317 | actives 0.56% (n = 390,000); further: nearly all actives have a fitted effect of over 70% in size
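Compound inhibition of the preformed complex between 50 nM HP1-beta and 50 nM biotinylated H3K9me3 peptide was read by AlphaScreen. Buffer was PBS pH 7.4 with 0.01% Tween-20. Incubations ran 30 min at room temperature, with 10 ug/mL donor/acceptor beads.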
L3MBTL1 block: inhibitors of human L3MBTL1. Q9Y468. AlphaScreen L3MBTL1–H3K9me1 peptide binding. Potency, µM (highest dose often 57.1 µM), inactives show top-dose activity, negative = inhibition, hits mostly inhibitors. actives 0.66% (n = 230,000); further: on the % scale 0 is the no-effect control and ±100 the full control effect; nearly all actives have a fitted effect of over 60% in size
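AlphaScreen assay: L3MBTL1 (50 nM final) was preincubated 30 min at room temperature with biotinylated H3(1-15)K9me1 peptide (75 nM final), then 30 min with library compounds; streptavidin donor and nickel chelate acceptor beads (10 ug/mL final) added, 30 min dark.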
* hit, by the source's call; ? = inconclusive; / = not tested or not shown; [ ] = another dose, or the depositor's remark. The call rests on the fitted dose curve; in most records, active means well fitted curve in the direction sought with a large enough effect; inconclusive means small, poorly fitted or top-dose-only effect, or another doubt; inactive means no such curve, though single readings can be large; an effect the other way counts as inactive or inconclusive. Potency means the concentration at half of the fitted maximal effect.

SMILES	JMJD2A Tudor inh	BAZ2B inh	Sfp PPTase inh	G9a block	HP1b binding inh	L3MBTL1 block
Nc1nc(-c2cc(O)ccc2[N+](=O)[O-])cc(-c2ccccc2)c1[N+](=O)[O-]	-21.2%	?	?	?	40.9%	-12.5%
CC(C(=O)Nc1cc([N+](=O)[O-])ccc1Cl)N1CCN(c2ccc(O)cc2)CC1 (stereo unspecified)	25.1µM*	-34.3%	56.2µM*	7.94µM*	70.8µM*	?
O=C(Oc1cccc(C(=S)N2CCOCC2)c1)c1ccccc1	-29.8%	-9.3%	56.2µM*	7.08µM*	?	/
COc1ccc(/C=N/NC(=O)CN2CCSCC2)cc1C	3.55µM*	50.1µM*	-25.5%	?	?	-4.6%
CCN(CC(=O)Nc1ccc(NC(C)=O)cc1)CC(=O)Nc1ccc(F)c(Cl)c1	-15.2%	-10.5%	-7.2%	-1.4%	30.5%	/
COc1cccc(-n2c(SCC(=O)Nc3nnc(C)s3)nc3c([nH]c4ccccc43)c2=O)c1	50.1µM*	2.2%	/	3.1%[59 µM]	26.0%[57 µM]	/
Cc1ccc(S(=O)(=O)N(C)CC(=O)Nc2cc(C)ccn2)cc1	-9.2%	10.5%	/	13.4%	0.6%	4.5%
CCCn1c(N2CCN(C(=O)N3CCCCC3)CC2)nc2ccccc21	-12.2%	?	-1.4%	50.1µM*	15.5%	-4.7%
CCOc1ccc(CC(=O)Nc2c(C(=O)c3ccc(Cl)cc3)oc3ccccc23)cc1OCC	-10.1%	-27.9%	/	-7.4%[59 µM]	23.0%	/
COc1ccc(NC(=O)CSc2nc(-c3ccco3)cc(C(F)(F)F)n2)c(OC)c1	-7.9%	-2.7%	/	2.2%[59 µM]	19.2%	/
Cn1c(C(=O)N2CCCC(C(=O)NCc3ccc4c(c3)OCO4)C2)cc2sccc21 (stereo unspecified)	-13.4%	?	4.1%	50.1µM*	10.4%	/
Cc1ccc(OCC(=O)N/N=C\c2cccn2C)c([N+](=O)[O-])c1	-25.3%	?	14.2%	-10.6%	?	/
COC(=O)c1ccc(CSc2nc3c([nH]c4ccccc43)c(=O)n2-c2ccc(Cl)cc2)o1	-6.1%	32.2%	/	8.7%[59 µM]	49.9%[57 µM]	/
CCc1ccc(C2c3c(-c4cc(C)ccc4O)n[nH]c3C(=O)N2Cc2cccnc2)cc1 (stereo unspecified)	?	-26.3%	/	13.9%[59 µM]	11.1%	/
CC(=O)c1ccc(N2CCN(c3ccc(S(=O)(=O)NCCCN(C)C)cc3[N+](=O)[O-])CC2)cc1	?	/	-13.3%	?	-5.8%	-19.3%
Cc1c(O)c(CN2CCCC2)cc2c1oc(=O)c1ccccc12	?	7.4%	14.2%	22.4µM*	11.7%	6.2%
CC(=O)N1CCc2c(sc3c2c(=O)n(CCc2ccccc2)c(=O)n3CC(=O)Nc2ccccc2F)C1	-27.3%	-5.9%	/	-4.5%[59 µM]	-4.6%	/
Cc1cc2oc(=O)cc(CN3CCCCC3)c2cc1O	-8.0%	1.0%	6.2%	-15.3%	37.8%	/
CCOc1cc(N2CCOCC2)c(OCC)cc1NC(=O)CN1CCCC1	?	12.6µM*	?	3.16µM*	4.1%	-9.7%
Cc1c(C)n(C)c2ccc(C(=O)NCCCN(C)C3CCCCC3)cc12	?	25.1µM*	-13.8%	50.1µM*	0.6%	/
CCN1CCN(c2cc(C)c3cc(NC(=S)N(CC)CC)ccc3n2)CC1	?	?	4.5%	35.5µM*	0.9%[57 µM]	/
CCN(CC)S(=O)(=O)c1cc(NC(=O)C(C)N2CCc3ccccc32)ccc1C (stereo unspecified)	?	/	8.5%	25.1µM*	-13.3%	?
COc1ccc(C(C)=O)cc1COC(=O)c1cccnc1Cl	-4.2%	-19.3%	9.1%	-7.1%	-1.9%	/
CN(CC(=O)NCc1ccc(F)cc1)S(=O)(=O)c1ccc2[nH]c3c(c2c1)CCCC3	?	39.8µM*	/	15.8µM*	-1.5%	/
Cc1cc(Br)ccc1NC(=O)CN1C(=S)NC(C)(C)CC1C (stereo unspecified)	2.2%	-12.9%	?	31.6µM*	-18.1%	23.7%
O=C(O)CCC(=O)CCC(=O)c1ccc(Cl)cc1	-12.3%	-6.1%	?	?	33.9%	/
